# Laboratory results published in the supplement of paper PMC12282887.
# ± gives the standard deviation of the averaged measurements.
# Legend:
# Experiment in all cases: promoter activity interaction Z-score (Lux/OD deviation from empty-vector control); higher = stronger promoter induction by the compound
# [1] = test system: E. coli BW25113 acrABp lux reporter
# Outline: (§1)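 Low-copy luxCDABE promoter reporters were carried by E. coli BW25113, either wild type or lacking one of three genes, grown in 40 µl LB Lennox in 384-well plates at 37°C. Each compound was run at four 1:2 dilutions in biological duplicates, with OD600 and luminescence read every 30 min for 12 h. Integration used 0–8 h for wild type and 1–9 h for deletion strains, and wells under 10% of the median growth value were removed. Luminescence normalised to growth was fitted against a control, and the Z-transformed residual is the score.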
# [2] = test system: E. coli BW25113 micFp lux reporter
# Outline: as §1
# [3] = test system: E. coli BW25113 ompFp lux reporter
# Outline: as §1
# [4] = test system: E. coli BW25113 robp lux reporter
# Outline: as §1
# [5] = test system: E. coli BW25113 soxSp lux reporter
# Outline: as §1
# [6] = test system: E. coli BW25113 tolCp lux reporter
# Outline: as §1
# [7] = 0.07 µg/ml, genetic background: wild type
# [8] = 0.07 µg/ml, genetic background: ΔmarA
# [9] = 0.07 µg/ml, genetic background: Δrob
# [10] = 0.07 µg/ml, genetic background: ΔsoxS
# [11] = 0.15 µg/ml, genetic background: wild type
# [12] = 0.15 µg/ml, genetic background: ΔmarA
# [13] = 0.15 µg/ml, genetic background: Δrob
# [14] = 0.15 µg/ml, genetic background: ΔsoxS
# [15] = 0.29 µg/ml, genetic background: wild type
# [16] = 0.29 µg/ml, genetic background: ΔmarA
# [17] = 0.29 µg/ml, genetic background: Δrob
# [18] = 0.29 µg/ml, genetic background: ΔsoxS
compound,measurement,setting,value
NCC[C@H](O)C(=O)N[C@@H]1C[C@H](N)[C@@H](O[C@H]2O[C@H](CN)[C@@H](O)[C@H](O)[C@H]2O)[C@H](O)[C@H]1O[C@H]1O[C@H](CO)[C@@H](O)[C@H](N)[C@H]1O [Amikacin],promoter activity interaction Z-score,[1]; [7],-0.0946 ± 0.19
same,promoter activity interaction Z-score,[1]; [8],-0.446 ± 0.067
same,promoter activity interaction Z-score,[1]; [9],-0.0638 ± 0.15
same,promoter activity interaction Z-score,[1]; [10],0.407 ± 0.79
same,promoter activity interaction Z-score,[1]; [11],-0.184 ± 0.091
same,promoter activity interaction Z-score,[1]; [12],0.671 ± 0.15
same,promoter activity interaction Z-score,[1]; [13],0.0534 ± 0.092
same,promoter activity interaction Z-score,[1]; [14],0.0811 ± 0.13
same,promoter activity interaction Z-score,[1]; [15],0.115 ± 0.19
same,promoter activity interaction Z-score,[1]; [16],-0.213 ± 0.41
same,promoter activity interaction Z-score,[1]; [17],0.174 ± 0.22
same,promoter activity interaction Z-score,[1]; [18],0.725 ± 0.52
same,promoter activity interaction Z-score,[2]; [7],0.278 ± 0.0046
same,promoter activity interaction Z-score,[2]; [8],-0.0226 ± 0.005
same,promoter activity interaction Z-score,[2]; [9],0.217 ± 0.22
same,promoter activity interaction Z-score,[2]; [10],0.0839 ± 0.14
same,promoter activity interaction Z-score,[2]; [11],0.512 ± 0.097
same,promoter activity interaction Z-score,[2]; [12],-0.00684 ± 0.057
same,promoter activity interaction Z-score,[2]; [13],0.12 ± 0.33
same,promoter activity interaction Z-score,[2]; [14],0.119 ± 0.33
same,promoter activity interaction Z-score,[2]; [15],-0.0466 ± 0.17
same,promoter activity interaction Z-score,[2]; [16],-0.0853 ± 0.18
same,promoter activity interaction Z-score,[2]; [17],0.176 ± 0.21
same,promoter activity interaction Z-score,[2]; [18],0.577 ± 0.056
same,promoter activity interaction Z-score,[3]; [7],0.0689 ± 0.025
same,promoter activity interaction Z-score,[3]; [8],-0.0472 ± 0.084
same,promoter activity interaction Z-score,[3]; [9],-0.503 ± 0.43
same,promoter activity interaction Z-score,[3]; [10],0.197 ± 1.1
same,promoter activity interaction Z-score,[3]; [11],0.165 ± 0.46
same,promoter activity interaction Z-score,[3]; [12],-0.0471 ± 0.24
same,promoter activity interaction Z-score,[3]; [13],-0.472 ± 0.32
same,promoter activity interaction Z-score,[3]; [14],-0.668 ± 0.2
same,promoter activity interaction Z-score,[3]; [15],0.00226 ± 0.33
same,promoter activity interaction Z-score,[3]; [16],-0.365 ± 0.65
same,promoter activity interaction Z-score,[3]; [17],-0.428 ± 0.22
same,promoter activity interaction Z-score,[3]; [18],-0.0742 ± 0.3
same,promoter activity interaction Z-score,[4]; [7],0.19 ± 0.2
same,promoter activity interaction Z-score,[4]; [8],-0.331 ± 0.085
same,promoter activity interaction Z-score,[4]; [9],0.0353 ± 0.83
same,promoter activity interaction Z-score,[4]; [10],-0.155 ± 0.68
same,promoter activity interaction Z-score,[4]; [11],0.0679 ± 0.58
same,promoter activity interaction Z-score,[4]; [12],-0.461 ± 0.45
same,promoter activity interaction Z-score,[4]; [13],-0.248 ± 0.33
same,promoter activity interaction Z-score,[4]; [14],-0.642 ± 0.14
same,promoter activity interaction Z-score,[4]; [15],-0.115 ± 0.051
same,promoter activity interaction Z-score,[4]; [16],0.598 ± 0.21
same,promoter activity interaction Z-score,[4]; [17],-1.2 ± 0.31
same,promoter activity interaction Z-score,[4]; [18],-0.0862 ± 0.53
same,promoter activity interaction Z-score,[5]; [7],0.354 ± 0.11
same,promoter activity interaction Z-score,[5]; [8],0.016 ± 0.15
same,promoter activity interaction Z-score,[5]; [9],0.176 ± 0.043
same,promoter activity interaction Z-score,[5]; [10],0.0385 ± 0.3
same,promoter activity interaction Z-score,[5]; [11],0.336 ± 0.13
same,promoter activity interaction Z-score,[5]; [12],0.137 ± 0.1
same,promoter activity interaction Z-score,[5]; [13],0.346 ± 0.51
same,promoter activity interaction Z-score,[5]; [14],-0.156 ± 0.15
same,promoter activity interaction Z-score,[5]; [15],0.219 ± 0.2
same,promoter activity interaction Z-score,[5]; [16],-0.031 ± 0.32
same,promoter activity interaction Z-score,[5]; [17],-0.131 ± 0.29
same,promoter activity interaction Z-score,[5]; [18],0.0937 ± 0.57
same,promoter activity interaction Z-score,[6]; [7],-0.282 ± 0.25
same,promoter activity interaction Z-score,[6]; [8],-0.355 ± 0.29
same,promoter activity interaction Z-score,[6]; [9],1.45 ± 1.6
same,promoter activity interaction Z-score,[6]; [10],1.15 ± 0.34
same,promoter activity interaction Z-score,[6]; [11],0.0971 ± 0.8
same,promoter activity interaction Z-score,[6]; [12],0.793 ± 0.15
same,promoter activity interaction Z-score,[6]; [13],0.637 ± 0.84
same,promoter activity interaction Z-score,[6]; [14],-0.668 ± 0.34
same,promoter activity interaction Z-score,[6]; [15],1.16 ± 1.8
same,promoter activity interaction Z-score,[6]; [16],-0.226 ± 1.1
same,promoter activity interaction Z-score,[6]; [17],1.53 ± 1.6
same,promoter activity interaction Z-score,[6]; [18],1.21 ± 0.019
